Assay outcomes from PubChem.
D2 PAM-1 = HTS Assay for Positive Allosteric Modulators of the Human D2 Dopamine Receptor: Primary Screen for Potentiators. HEK293 T-REx D2, calcium flux, EC20 dopamine potentiation. potentiation, % at 10 µM. 340,000 compounds, 0.34% hits. AID 485347, 2010;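 active = potentiation over 3 SD above the plate norm, cut at about 30% in these data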
Target sequence (P14416 whole entry, looked up): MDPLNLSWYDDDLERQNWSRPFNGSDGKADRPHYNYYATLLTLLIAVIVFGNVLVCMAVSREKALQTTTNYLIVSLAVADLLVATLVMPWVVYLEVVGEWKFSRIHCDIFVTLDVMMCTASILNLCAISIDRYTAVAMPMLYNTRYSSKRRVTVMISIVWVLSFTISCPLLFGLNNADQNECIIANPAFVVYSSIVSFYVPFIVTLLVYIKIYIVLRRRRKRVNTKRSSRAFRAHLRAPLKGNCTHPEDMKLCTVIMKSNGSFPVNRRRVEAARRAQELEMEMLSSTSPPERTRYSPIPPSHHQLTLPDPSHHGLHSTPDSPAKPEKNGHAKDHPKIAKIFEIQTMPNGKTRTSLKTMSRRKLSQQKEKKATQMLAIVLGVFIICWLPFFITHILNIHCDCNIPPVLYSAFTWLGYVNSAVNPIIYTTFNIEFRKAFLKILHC
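Potentiation of an EC20 dopamine calcium response measured kinetically over 180 s, after a preceding 180 s compound-only read flagging agonists. Cells: inducible Hek293 Trex D2 line, 4000/well, cultured overnight at 30 C before dye loading.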
D2 ag-1 = Beta-Arrestin HTS for Positive Allosteric Modulators of the Human D2 Dopamine Receptor: Agonists | DiscoveRx PathHunter D2 beta-arrestin, luminescence, 90 min; 100% = 57 uM dopamine signal | 360,000 compounds, 0.084% hits | activation, % (no concentration beside the values) | AID 624465, 2012; in the data active = activation above about 40%; inconclusive = between about 15% and that limit
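DiscoveRx PathHunter D2 beta-arrestin cells (2,100/well) attached overnight, then compound-stimulated 90 min at 37 C in HBSS/10 mM HEPES/0.1% Tween-20 buffer; beta-galactosidase complementation read by luminescence after 1 h at ambient temperature. Dopamine 57 uM final (EC100) as control.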
D2 PAM-2 = Beta-Arrestin HTS for Positive Allosteric Modulators of the Human D2 Dopamine Receptor: Potentiators; 360,000 compounds, 0.23% hits; DiscoveRx D2 beta-arrestin cells, luminescence, 90 min; 100% = 57 uM dopamine signal; potentiation, % (concentration not given with the values); D(2) dopamine receptor (Homo sapiens), P14416; in the data active = potentiation above about 50%; inconclusive = mostly about 30% to 49%
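PathHunter beta-arrestin assay in DiscoveRx D2 cells. Compounds were added with an EC20 of dopamine (50 nM final) for 90 min at 37 deg C. Luminescence was read 1 h after detection reagent, with 57 uM dopamine as the EC100 control.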
D2 ag-2 = HTS Assay for Allosteric Agonists of the Human D2 Dopamine Receptor: Primary Screen for Agonists; AID 485358, 2010; 340,000 compounds, 0.53% hits; activation, % at 2 µM; HEK293 T-REx D2 cells, calcium flux agonist mode; D(2) dopamine receptor (Homo sapiens), P14416;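 active = activation over 3 SD above normal in the single-dose calcium agonist read, cut at about 30% in these data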
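Agonism scored from kinetic calcium signal (1 read/sec, 180 s) following compound pin transfer, after a 10 s baseline. Cells: HEK293 Trex line expressing inducible D2 receptor coupled to calcium, dye-loaded after overnight culture at 30 C.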
D2 antag = HTS Assay for Allosteric Antagonists of the Human D2 Dopamine Receptor: Primary Screen for Antagonists | inhibition, % at 10 µM | HEK293 TREx D2 cells, calcium flux, dopamine EC80 | D(2) dopamine receptor (Homo sapiens), P14416 | 340,000 compounds, 2% hits | AID 485344, 2010; in the data active = inhibition above about 30%; inactive = below that, where a call was filed
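Cells plated overnight at 30 C with tetracycline; no-wash calcium dye, 30–90 min RT; 10 s baseline; compound pinned; 180 s read; EC80 dopamine added; another 180 s read.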
Each line names hits and unclear results; the compound was inactive in the other large screens. An excerpt weighted towards active compounds, which were near 2.4% of everything screened.

CCOc1cccc(OCCOCCN(C)Cc2ccccc2)c1	D2 antag 30
Clc1cc(Br)ccc1OCCn1ccnc1	none
CC(C)(C)C(=O)COC(=O)c1c2c(nc3ccccc13)CCC2	D2 PAM-1 39
CCN(CC)S(=O)(=O)c1ccc(C)c(NC(=O)CSc2ncc(C(F)(F)F)cc2Cl)c1	none
C=CCN=C1S/C(=C/c2ccc([N+](=O)[O-])cc2)C(=O)N1CC=C	none
Cc1cc(C(=O)NCc2ccc(S(N)(=O)=O)cc2)c(C)o1	D2 antag 30
COc1ccccc1N1CCN(C(=O)c2ccco2)CC1	none (no result: D2 PAM-1, D2 ag-2, D2 antag)
COc1cc(Cl)c(CC(=O)c2c[nH]c3ccccc23)cc1OC	D2 antag 33
Cn1c(=O)c([N+](=O)[O-])c(NCCc2ccccc2)c2ccccc21	D2 antag 38.0
O=C1CSc2ccc(C(=O)NCC(c3ccco3)N3CCCCC3)cc2N1 (stereo unspecified)	D2 antag 36
CCOC(=O)C1CCCN(C(=O)c2ccccc2SCCOC)C1 (stereo unspecified)	D2 antag 30
COc1ccc(CN([C@H](CO)CC(C)C)S(=O)(=O)N(Cc2ccccc2)[C@H](CO)CC(C)C)cc1	none (no result: D2 PAM-1, D2 ag-2, D2 antag)
COc1ccccc1-c1cc(C(=O)N/N=C/c2ccoc2)c2ccccc2n1	D2 antag 79
O=C(O)CC(NC(=O)C1CCCCC1)c1cc([N+](=O)[O-])ccc1Cl (stereo unspecified)	none
COC(=O)c1ccc(NC(=O)NCCn2nnc3cc(S(=O)(=O)N(C)C)ccc32)cc1	none (no result: D2 ag-1, D2 PAM-2, D2 antag)
CCc1ccc2oc(-c3cc(NC(=O)c4cc([N+](=O)[O-])ccc4N4CCOCC4)ccc3Cl)nc2c1	none (no result: D2 ag-1, D2 PAM-2, D2 antag)
O=C(O)CC(NC(=O)C12CC3CC(CC(C3)C1)C2)c1cc([N+](=O)[O-])ccc1Cl (stereo unspecified)	D2 antag 72.3
O=C(N/N=C/c1cccnc1)c1cc(-c2ccccc2Cl)nc2ccccc12	none
CC1CCc2c(sc(NC(=S)NC(=O)c3ccccc3)c2C#N)C1 (stereo unspecified)	D2 antag 37
COc1ccc(CC(=O)NC(C)(C)CC(C)=O)cc1OC	none
COc1ccc(Cl)cc1NC(=O)c1ccc2c(c1)CCCN2S(C)(=O)=O	none (no result: D2 ag-1, D2 PAM-2, D2 antag)
O=C(c1cccnc1)N1CCN(Cc2ccc3c(c2)OCO3)CC1	none
COC(=O)COc1ccc(NC(=O)Cn2nc(-c3ccccc3)c3ccccc3c2=O)cc1	none
Cc1ccc(Cl)c(OCCN2CCc3ccccc3C2)c1	D2 antag 65.9
O=C(CCCCCn1c(=O)[nH]c2ccccc2c1=O)N1CCN(Cc2ccc3c(c2)OCO3)CC1	D2 ag-2 35
COc1ccc(-c2nc3scc(CCNS(=O)(=O)c4ccc5c(c4)OCCO5)n3n2)cc1OC	none (no result: D2 ag-1, D2 PAM-2, D2 ag-2, D2 antag)
CCc1cc(=O)oc2cc(C)cc(OCC(=O)N3CCC(C(=O)NC(C)C)(c4ccccc4)CC3)c12	D2 antag 53
Cc1c(C(=O)Nc2ccc(C(C)C)cc2)sc2nc[nH]c(=O)c12	none (no result: D2 ag-1, D2 PAM-2, D2 ag-2, D2 antag)
CCc1cccc(C)c1NC(=O)C1CCN(c2nnc(C)c3c(C)n(-c4ccccc4)nc23)CC1	none (no result: D2 ag-1, D2 PAM-2, D2 antag)
O=C(NCC(c1ccco1)N1CCCC1)c1cc2ccccc2s1 (stereo unspecified)	D2 antag 35
CCCCn1c(N)c(N(CC)C(=O)c2cccc(F)c2)c(=O)[nH]c1=O	none
O=C(OCn1nnc2ccccc2c1=O)C1CCN(S(=O)(=O)c2cccs2)CC1	D2 PAM-1 74
Cc1ccccc1-c1cc(C(=O)N/N=C/c2cccnc2)c2ccccc2n1	D2 antag 33
Cc1cc(C(=O)Nc2c(C)nc3ccccn3c2=O)ccc1[N+](=O)[O-]	none (no result: D2 ag-1, D2 PAM-2, D2 antag)
COc1cccc(NC(=O)CSc2nc3ccc(NC(=O)c4ccco4)cc3s2)c1	none (no result: D2 ag-1, D2 PAM-2, D2 antag)
